{
  "source": "paper PMC7862700",
  "about": "“An all-to-all approach to the identification of sequence-specific readers for epigenetic DNA modifications on cytosine”",
  "assay_in_all_cases": "DAPPL (digital affinity profiling via proximity ligation, sequencing); 10 mM Tris-HCl pH 7.5, 50 mM NaCl, 1 mM DTT, 4% glycerol, room temperature, 30 min; GST-TFs on glutathione beads, 16-mer random dsDNA library, 0.1% formaldehyde crosslink after washing; high values mean tight binding",
  "key": {"FEV": {"biological_target": "T1, FEV (Homo sapiens, UniProt Q99581 1-238)", "T1 sequence": "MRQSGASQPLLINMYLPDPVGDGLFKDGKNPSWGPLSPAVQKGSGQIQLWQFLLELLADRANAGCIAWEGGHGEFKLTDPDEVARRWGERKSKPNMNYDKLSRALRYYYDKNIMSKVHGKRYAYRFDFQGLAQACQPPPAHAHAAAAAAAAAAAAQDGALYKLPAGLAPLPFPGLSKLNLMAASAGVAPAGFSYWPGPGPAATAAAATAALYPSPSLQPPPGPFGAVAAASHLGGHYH", "conditions": "protein: recombinant; tags: N-terminal GST; dsDNA, one strand shown", "how_it_was_run": "(§1)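 Binding signal is each hexamer's read frequency for a factor divided by its frequency in the tag-only sample. The factors were GST-fused human transcription factors from yeast, captured on glutathione beads, DNA-barcoded and pooled with that sample. Pools were incubated with 200 nmole of a random double-stranded 16-mer DNA library in Tris/NaCl/DTT/glycerol buffer at room temperature for 30 min, then washed, crosslinked with 0.1% formaldehyde, proximity-ligated with BsaI/T4 ligase (1 h, 37 °C), PCR-amplified and sequenced on an Illumina NextSeq500.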"}, "ETV5": {"biological_target": "ETV5 (Homo sapiens, UniProt P41161 1-510)", "sequence (P41161 whole entry)": "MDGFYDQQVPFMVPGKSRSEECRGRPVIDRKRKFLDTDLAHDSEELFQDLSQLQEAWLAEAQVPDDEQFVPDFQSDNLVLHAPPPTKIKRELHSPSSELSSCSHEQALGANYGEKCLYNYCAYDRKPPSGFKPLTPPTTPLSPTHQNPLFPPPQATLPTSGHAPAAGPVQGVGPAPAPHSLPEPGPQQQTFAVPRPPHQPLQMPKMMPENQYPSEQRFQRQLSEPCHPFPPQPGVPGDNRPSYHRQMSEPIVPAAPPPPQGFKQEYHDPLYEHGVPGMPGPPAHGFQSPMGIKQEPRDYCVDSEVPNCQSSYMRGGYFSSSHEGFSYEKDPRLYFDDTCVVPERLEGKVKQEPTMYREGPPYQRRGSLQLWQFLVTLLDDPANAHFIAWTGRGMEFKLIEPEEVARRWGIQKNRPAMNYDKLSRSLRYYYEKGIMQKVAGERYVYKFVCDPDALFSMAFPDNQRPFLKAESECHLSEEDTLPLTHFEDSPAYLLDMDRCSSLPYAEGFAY", "conditions": "protein: recombinant; tags: N-terminal GST; dsDNA, one strand shown", "how_it_was_run": "as §1"}, "HSF1": {"biological_target": "HSF1 (Homo sapiens, UniProt Q00613 1-529)", "sequence (Q00613 whole entry)": "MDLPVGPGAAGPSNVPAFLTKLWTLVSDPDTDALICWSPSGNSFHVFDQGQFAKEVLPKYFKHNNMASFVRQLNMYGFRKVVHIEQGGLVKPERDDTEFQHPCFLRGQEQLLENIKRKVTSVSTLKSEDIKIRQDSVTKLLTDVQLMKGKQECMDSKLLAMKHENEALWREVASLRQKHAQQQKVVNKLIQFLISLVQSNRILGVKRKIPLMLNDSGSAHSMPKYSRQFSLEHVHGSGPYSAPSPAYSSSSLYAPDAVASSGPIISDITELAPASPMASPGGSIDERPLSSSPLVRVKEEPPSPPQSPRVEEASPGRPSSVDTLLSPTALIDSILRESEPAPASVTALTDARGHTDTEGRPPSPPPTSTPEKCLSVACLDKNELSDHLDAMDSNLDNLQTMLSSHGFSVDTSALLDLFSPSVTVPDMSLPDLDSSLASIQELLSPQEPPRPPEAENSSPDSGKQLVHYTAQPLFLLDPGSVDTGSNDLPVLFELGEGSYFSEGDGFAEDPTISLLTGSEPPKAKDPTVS", "conditions": "protein: recombinant; tags: N-terminal GST; chain copies: 3; dsDNA, one strand shown", "how_it_was_run": "as §1"}, "SPIC": {"biological_target": "T2, SPIC (Homo sapiens, UniProt Q8N5J4 1-248)", "T2 sequence": "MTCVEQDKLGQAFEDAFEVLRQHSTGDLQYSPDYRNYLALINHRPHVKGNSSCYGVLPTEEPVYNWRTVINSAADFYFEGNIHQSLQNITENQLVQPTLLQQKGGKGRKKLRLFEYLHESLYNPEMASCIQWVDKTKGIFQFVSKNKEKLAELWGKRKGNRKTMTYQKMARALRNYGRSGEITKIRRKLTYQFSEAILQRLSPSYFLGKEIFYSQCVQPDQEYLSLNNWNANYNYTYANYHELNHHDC", "conditions": "protein: recombinant; tags: N-terminal GST; dsDNA, one strand shown", "how_it_was_run": "as §1"}, "ELF4": {"biological_target": "ELF4 (Homo sapiens, UniProt Q99607 1-663)", "sequence (Q99607 whole entry)": "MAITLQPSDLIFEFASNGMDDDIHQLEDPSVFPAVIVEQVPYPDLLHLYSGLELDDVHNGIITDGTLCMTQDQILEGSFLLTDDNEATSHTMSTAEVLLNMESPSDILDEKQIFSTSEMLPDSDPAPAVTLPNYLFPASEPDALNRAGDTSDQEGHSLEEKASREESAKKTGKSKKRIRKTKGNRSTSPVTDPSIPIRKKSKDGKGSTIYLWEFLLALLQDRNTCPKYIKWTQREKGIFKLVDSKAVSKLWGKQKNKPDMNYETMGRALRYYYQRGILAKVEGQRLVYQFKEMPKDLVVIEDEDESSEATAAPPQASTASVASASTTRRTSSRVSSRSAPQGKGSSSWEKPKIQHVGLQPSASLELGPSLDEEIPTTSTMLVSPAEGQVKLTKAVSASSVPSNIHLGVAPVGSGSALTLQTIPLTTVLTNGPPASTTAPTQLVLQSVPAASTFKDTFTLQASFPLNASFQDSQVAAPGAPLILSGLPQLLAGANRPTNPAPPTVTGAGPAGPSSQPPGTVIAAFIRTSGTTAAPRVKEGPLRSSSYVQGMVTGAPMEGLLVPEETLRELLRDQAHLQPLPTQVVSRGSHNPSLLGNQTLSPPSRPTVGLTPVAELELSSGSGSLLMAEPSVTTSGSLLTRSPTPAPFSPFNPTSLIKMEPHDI", "conditions": "protein: recombinant; tags: N-terminal GST; dsDNA, one strand shown", "how_it_was_run": "as §1"}, "ELK4": {"biological_target": "T3, ELK4 (Homo sapiens, UniProt P28324-2 1-405)", "T3 sequence": "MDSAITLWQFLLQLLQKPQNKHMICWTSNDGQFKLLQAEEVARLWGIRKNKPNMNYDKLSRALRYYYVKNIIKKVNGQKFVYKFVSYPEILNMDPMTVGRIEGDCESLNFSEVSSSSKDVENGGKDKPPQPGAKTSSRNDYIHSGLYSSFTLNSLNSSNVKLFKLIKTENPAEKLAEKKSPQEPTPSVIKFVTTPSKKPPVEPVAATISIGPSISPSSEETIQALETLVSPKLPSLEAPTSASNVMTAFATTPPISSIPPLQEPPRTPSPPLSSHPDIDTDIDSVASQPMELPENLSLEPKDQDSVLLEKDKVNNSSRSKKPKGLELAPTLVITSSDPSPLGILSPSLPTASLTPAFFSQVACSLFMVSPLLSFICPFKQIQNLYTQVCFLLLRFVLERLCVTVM", "conditions": "protein: recombinant; tags: N-terminal GST; dsDNA, one strand shown", "how_it_was_run": "as §1"}, "ETV2": {"biological_target": "T4, ETV2 (Homo sapiens, UniProt O00321 1-342)", "T4 sequence": "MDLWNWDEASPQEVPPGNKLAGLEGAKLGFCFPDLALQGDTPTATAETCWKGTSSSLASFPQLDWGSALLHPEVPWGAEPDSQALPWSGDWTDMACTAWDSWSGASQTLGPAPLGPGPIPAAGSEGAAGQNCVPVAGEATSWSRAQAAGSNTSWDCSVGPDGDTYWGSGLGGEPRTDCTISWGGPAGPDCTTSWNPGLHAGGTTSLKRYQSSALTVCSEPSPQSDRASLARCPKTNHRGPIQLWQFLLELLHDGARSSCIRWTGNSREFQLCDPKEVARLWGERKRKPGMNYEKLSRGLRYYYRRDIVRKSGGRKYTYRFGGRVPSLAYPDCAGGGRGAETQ", "conditions": "protein: recombinant; tags: N-terminal GST; dsDNA, one strand shown", "how_it_was_run": "as §1"}, "ELF3": {"biological_target": "T5, ELF3 (Homo sapiens, UniProt P78545 1-371)", "T5 sequence": "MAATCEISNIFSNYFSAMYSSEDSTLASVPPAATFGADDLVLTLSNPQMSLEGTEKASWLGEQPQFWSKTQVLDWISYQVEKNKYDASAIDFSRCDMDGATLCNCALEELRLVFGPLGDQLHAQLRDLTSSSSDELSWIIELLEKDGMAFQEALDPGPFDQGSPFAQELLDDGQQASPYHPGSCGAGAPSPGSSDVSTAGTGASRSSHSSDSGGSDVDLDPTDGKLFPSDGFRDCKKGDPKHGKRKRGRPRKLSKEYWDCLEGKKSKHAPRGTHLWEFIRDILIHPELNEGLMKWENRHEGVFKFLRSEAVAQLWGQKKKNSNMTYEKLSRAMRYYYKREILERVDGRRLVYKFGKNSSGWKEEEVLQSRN", "conditions": "protein: recombinant; tags: N-terminal GST; dsDNA, one strand shown", "how_it_was_run": "as §1"}, "CRX": {"biological_target": "CRX (Homo sapiens, UniProt O43186 1-299)", "sequence (O43186 whole entry)": "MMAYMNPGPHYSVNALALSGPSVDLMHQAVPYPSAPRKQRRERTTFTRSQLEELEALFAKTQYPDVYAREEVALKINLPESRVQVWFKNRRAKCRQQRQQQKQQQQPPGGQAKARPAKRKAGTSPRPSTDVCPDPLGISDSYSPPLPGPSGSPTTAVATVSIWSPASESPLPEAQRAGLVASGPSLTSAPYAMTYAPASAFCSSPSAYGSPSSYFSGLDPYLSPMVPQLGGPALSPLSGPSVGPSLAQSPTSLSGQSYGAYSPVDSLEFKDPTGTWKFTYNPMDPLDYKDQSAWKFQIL", "conditions": "protein: recombinant; tags: N-terminal GST; dsDNA, one strand shown", "how_it_was_run": "as §1"}},
  "data": [
    {"sequence": "ATCGCC", "values": [
      {"measurement": "binding signal", "setting": "FEV", "result": "1.24 fold enrichment (6-mer frequency, TF over GST control)"},
      {"measurement": "binding signal", "setting": "ETV5", "result": "1.23 fold enrichment (6-mer frequency, TF over GST control)"},
      {"measurement": "binding signal", "setting": "HSF1", "result": "1.28 fold enrichment (6-mer frequency, TF over GST control)"},
      {"measurement": "binding signal", "setting": "SPIC", "result": "1.31 fold enrichment (6-mer frequency, TF over GST control)"},
      {"measurement": "binding signal", "setting": "ELF4", "result": "1.24 fold enrichment (6-mer frequency, TF over GST control)"},
      {"measurement": "binding signal", "setting": "ELK4", "result": "1.28 fold enrichment (6-mer frequency, TF over GST control)"},
      {"measurement": "binding signal", "setting": "ETV2", "result": "1.2 fold enrichment (6-mer frequency, TF over GST control)"},
      {"measurement": "binding signal", "setting": "ELF3", "result": "1.12 fold enrichment (6-mer frequency, TF over GST control)"},
      {"measurement": "binding signal", "setting": "CRX", "result": "1.4 fold enrichment (6-mer frequency, TF over GST control)"}
    ]}
  ]
}
